Results on 99 molecules are retold here after PubChem BioAssay AID1022 (Emory University Molecular Libraries Screening Center, 2008).

The structures appear in SMILES notation. Among all 220,000 compounds or so, about 3,300 (1.5%) were called active. This is one part of a sample in which actives are shown more often than they occur. Values without a mark were called inactive.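 The calls were made as follows: active = compounds that cut the protein-peptide binding signal by more than 50% relative to plate controls in a single-dose test; inactive = the rest.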

In this assay the target is Induced myeloid leukemia cell differentiation protein Mcl-1 (Homo sapiens) (UniProt Q07820). Description: Mcl-1/Noxa binding inhibitors, primary screen, biochemical, TR-FRET, 1536-well (AID 1022).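 Also: His-tagged Mcl-1 with rhodamine Noxa BH3 peptide and terbium anti-His antibody; 0% = Mcl-1 plus Noxa peptide wells and 100% = peptide-only wells.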 As to conditions: TR-FRET Mcl-1/Noxa peptide binding, 2 h; at 21.7 µM; hits give high values.
Induced myeloid leukemia cell differentiation protein Mcl-1 (Homo sapiens), sequence (Q07820 whole entry, looked up): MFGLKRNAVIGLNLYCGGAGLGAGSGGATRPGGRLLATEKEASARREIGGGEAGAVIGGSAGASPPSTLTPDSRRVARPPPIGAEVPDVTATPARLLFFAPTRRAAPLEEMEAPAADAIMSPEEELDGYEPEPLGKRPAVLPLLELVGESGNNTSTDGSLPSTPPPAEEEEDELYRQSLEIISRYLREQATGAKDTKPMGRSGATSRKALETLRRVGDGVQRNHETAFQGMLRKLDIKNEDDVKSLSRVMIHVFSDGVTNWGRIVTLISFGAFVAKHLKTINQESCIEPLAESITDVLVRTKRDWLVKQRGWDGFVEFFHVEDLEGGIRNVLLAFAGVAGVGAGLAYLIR
With `CCn1c(CN2C(=O)CSc3ccccc32)n[nH]c1=S`, the inhibition was -15.7%. For `Cc1ccc(S(=O)(=O)N(C)C)cc1NC(=O)c1n[nH]c(=O)c2ccccc12` the value was -4.07%; for `COc1ccc(S(=O)(=O)N(CC(=O)N/N=C/c2ccccc2C(=O)O)c2ccccc2OC)cc1`, 12.8%; for `CN(C)S(=O)(=O)c1ccc(C(=O)NCC(C)(C)N2CCOCC2)cc1`, 7.92%. With `Nc1c(C(=O)c2cccs2)sc2nsc(SCCN3CCCCC3)c12`, the inhibition is -16.9%.

Take `C=CCn1c2ccccc2c2nnc(SCc3[nH]c(=O)[nH]c3C(=O)CCCCC(=O)OCC)nc21`: the inhibition is 52.5% (active). Turning to `N#C/C(=C\N1CCOCC1)S(=O)(=O)c1ccc(Cl)cc1`, the inhibition is -9.31%. The same measure for `CC(CO)(CO)NC(=O)c1ccc(=O)[nH]n1`: 4.69%; for `C/C(=N\Nc1cccc(C(=O)O)c1)c1ccc2c(c1)Nc1ccccc1S2`: 78.5% (active); for `C=CCn1c(SCC(=O)Nc2nc3ccccc3s2)nnc1-c1ccccc1O`: 8.54%. The same measure for `Cc1cccc(NC(=O)CSc2nnc(CCNC(=O)OC(C)(C)C)o2)c1C`: -10.6%; for `Fc1cc(F)c2nc(Nc3nc4c(F)cccc4s3)sc2c1`: -45.8%.

On to `CN(C)c1ccc(/C=N/N(Cc2ccccc2)c2ccccc2)cc1`, for which the inhibition was 95.7% (active). `N/C(=N\S(=O)(=O)c1ccc(Cl)cc1)N1CCOCC1`: the inhibition is -2.49%. For `CN1CCN(c2ncc3c(n2)CC(c2ccccc2F)CC3=O)CC1` (centres undefined) the value was -10.3%; for `N#CC1=C(N)Oc2c(sc3ccccc23)C1c1ccco1` (centres undefined), 51.5% (active). As to `O=C(N/N=C/c1ccc([N+](=O)[O-])o1)c1cccc(S(=O)(=O)N2CCOCC2)c1`, the inhibition was 5.84%. The same measure for `O=C(CSc1ccccc1)Nc1nnc(/C=C/c2ccccc2)s1`: 9.47%. Take `O=C(CSCC(=O)Nc1cccc([N+](=O)[O-])c1)Nc1ccccc1`: the inhibition was -8.73%. Take `NC(=O)[C@H]1CC2(CC(c3cccc(NC(=O)[C@H]4CCC(=O)N4)c3)=NO2)CN1C(=O)c1ccccc1C(=O)c1ccccc1` (some centres undefined): the inhibition is 3.36%.

Consider `C=CCN1CC(C)/C(=N\O)CC1C` (centres undefined), for which the inhibition is 9.5%.

`COc1cccc2c(C)c(C(=O)O)[nH]c12`: the inhibition is 83.1% (active). For `COC(=O)c1cn(C(=O)c2ccc(Cl)cc2)c2ccccc12`, the inhibition was -1.27%. Regarding `O=C1CC(Sc2ncn[nH]2)C(=O)N1c1ccccc1` (centres undefined), the inhibition is 54.4% (active). Turning to `COc1ccc2c(c1)C(=C(C#N)C#N)C(=O)N2CCc1ccccc1`, the inhibition is -4.33%. Turning to `Cc1nc(N)sc1N=Nc1c(C)n(C)n(-c2ccccc2)c1=O`, the inhibition was 13%. As for `CCN(CC)C(=O)CSc1nc2ccccc2o1`, the inhibition was 7.79%. For `NCC(=O)c1cccc2ccc[n+]([O-])c12` the value was 17.5%; for `N=C1/C(=C/c2cccn2-c2cccc([N+](=O)[O-])c2)C(=O)N=C2SC=CN12`, 64.6% (active). As to `Cn1nc(C(F)(F)F)cc1-c1ccc(/C=C(\C#N)C(=O)c2cccc(C(F)(F)F)c2)s1`, the inhibition is 8.47%. Consider `O=C(C[n+]1ccc2c(c1)nnn2-c1ccccc1)c1ccc(Cl)cc1`, for which the inhibition was 4.1%.

As for `CCCN(CCC)CC(O)COc1ccccc1C(=O)Nc1ccccc1` (centres undefined), the inhibition was 2.75%. The same measure for `O=C(NCc1cc(C(F)(F)F)cc(C(F)(F)F)c1)C1CC(c2cccc(F)c2)=NO1` (centres undefined): -14.9%. As to `C=CC(COCc1ccccc1)N(Cc1ccccc1)S(=O)(=O)c1ccccc1Br` (centres undefined), the inhibition was -9.99%. For `COc1ccc(C(=O)O/N=C(\N)Cc2ccc(Cl)cc2Cl)cc1OC` the value was 6.09%; for `Cc1ccc(/C=N/NC(=S)Nc2cccc(S(=O)(=O)N(C)C)c2)o1`, -90.2%.

Take `Cc1cc(C(=O)NNS(=O)(=O)c2ccccc2C(F)(F)F)nn1C(C)(C)C`: the inhibition is -0.45%. On to `Cc1ccc(NC(=O)/C(=C/c2ccc([N+](=O)[O-])cc2)NC(=O)c2ccccc2)cc1`, for which the inhibition is 3.04%. For `O=C(C1=C(O)C(=O)N(Cc2ccccc2)C1c1ccco1)c1ccco1` (centres undefined), the inhibition is 24.5%.

On to `O=C(Cc1ccccc1)NCc1ccc(F)cc1`, for which the inhibition was -0.05%. The same measure for `Nc1nnnn1CC(=O)N/N=C/c1ccc(-c2cccc(Cl)c2)o1`: 39.1%; for `O=C(Cn1cnc2c(cnn2-c2ccccc2)c1=O)NCc1ccccc1`: 6.36%; for `O=C(COC(=O)c1ccc(F)cc1F)Nc1ncccn1`: 65.1% (active). Turning to `O=c1c(-c2ccccc2)coc2cc(O)ccc12`, the inhibition was 3.79%.

With `Cc1nn(CC(=O)N/N=C/c2ccc(F)cc2)c(C)c1[N+](=O)[O-]`, the inhibition is 12.1%. For `CCOC(=O)c1c(CC(C)C)csc1/N=C/C1=C(O)CCCC1=O` the value was -5.98%; for `Cn1nccc1NC(=O)CC(CC(=O)O)c1ccccc1` (centres undefined), -13%; for `CCOC(=O)c1c(NC(=S)NC)sc2c1CCCC2`, 11.9%. The same measure for `CC(O)c1nc2c(c(=O)n(C)c(=O)n2C)n1C` (centres undefined): -1.58%; for `O=C(COc1ccc([N+](=O)[O-])cc1)Nc1ccc(N2CCCC2)cc1`: 52.2% (active); for `CN(C)c1ccc(/C=C/C(=O)c2ccc(O)cc2)cc1[N+](=O)[O-]`: 20.5%. In the case of `O=C(NCC1CCCO1)/C(=C\c1ccco1)NC(=O)c1ccccc1` (centres undefined), the inhibition was 4.51%. In the case of `Cc1nnc(SC(C(=O)c2ccccc2)c2ccccc2)[nH]c1=O` (centres undefined), the inhibition is -5.97%.

As for `COc1ccc(NC(=S)NCCN2CCC(C)CC2)cc1`, the inhibition is 19.6%. Consider `Cc1cc(N2CCN(c3ccccc3)CC2)nc(N2CCOCC2)n1`, for which the inhibition was 14.2%. For `COc1ccc(CCNC(=O)C2CC3Cn4c(nc5cc(C)c(C)cc54)C3N2C)cc1` (centres undefined), the inhibition was -4.09%. The same measure for `O=C(CSc1nnc(-c2ccco2)n1Cc1ccccc1)NC(=O)NCc1ccco1`: 31.8%; for `CCN(CCNC(=O)C1=C(C)C(=O)OC12CCC(C)CC2)c1ccccc1` (centres undefined): -5.12%.

As for `O=C(Nc1cccc(C(F)(F)F)c1)c1cnccn1`, the inhibition is 3.57%.

For the molecule `O=C(Cn1nnc(N2CCCCC2)n1)c1ccc(Cl)c(Cl)c1`, the inhibition is 13.1%. In the case of `Cn1cccc1/C=C1\SC(=O)N(CC(=O)Nc2ccc(F)cc2)C1=O`, the inhibition is 12.7%. As to `O=C(O)CC1=C(Nc2ccccc2)C(=O)N(c2ccccc2)C1c1ccc(Cl)cc1` (centres undefined), the inhibition is -6.85%. Turning to `CCc1nnc(NC(=O)Cc2cccs2)s1`, the inhibition is 32.4%. For `CC1=C(C)CC2C(=O)N(c3cccc4ccccc34)C(=O)C2C1` (centres undefined) the value was 53.5% (active); for `CCc1ccc(NC(=O)Cn2nc(C)c([N+](=O)[O-])c2C)cc1`, 3.69%. The same measure for `CN(C)NC(=O)c1csnc1-c1c(Cl)cccc1Cl`: 8.82%; for `CC(C)(C)c1cc(NC(=O)NN2CCOCC2)nn1-c1c(Cl)cc(Cl)cc1Cl`: 2.67%. For `Nn1c(SCc2ccccc2)nnc1C1CCCCC1` the value was 19.7%; for `Cc1cccc(N=C2NC(=O)/C(=C/c3cn(C)c4ccccc34)S2)c1`, 4.96%. Regarding `O=C(NCc1ccco1)c1nc(-c2ccccc2)n(-c2ccccc2)n1`, the inhibition is -7.46%. On to `O=C(Nc1ccc(-c2csc(Nc3cccc(C(F)(F)F)c3)n2)cc1)c1cccc(C(F)(F)F)c1`, for which the inhibition is 16.6%. Take `CCOC(=O)/C=C/CN(C(=O)OC(C)(C)C)S(=O)(=O)N1CC=CC1`: the inhibition is -18%.

As to `COc1ccccc1OCC(=O)O/N=C(\N)c1ccccn1`, the inhibition was 17.8%. Turning to `COc1ccc(NC(=O)/C(Cl)=C(/Cl)S(=O)Cc2ccc(C)cc2)cn1` (centres undefined), the inhibition is 65.8% (active). Consider `Nc1nc(SC23CC4CC(CC(C4)C2)C3)ns1`, for which the inhibition is 5.98%. For `Cc1ccc(C(=O)Cn2cc([N+](=O)[O-])nc2C)cc1`, the inhibition is -26.9%. `CCNC(=S)N1CCN(CCN=CC2=C(O)CC(C)(C)CC2=O)CC1`: the inhibition is 7.49%.

As to `COc1cccc(OC)c1CN(C)C(=O)c1cnccc1C(F)(F)F`, the inhibition was -21.5%.

As to `COc1ccc(CC(=O)Nc2ccccc2NC(=O)c2ccco2)cc1OC`, the inhibition is 36.8%. The same measure for `CC/C=C/C(=O)N1CC2(CC(c3cccc(NC(=O)CC)c3)=NO2)C[C@H]1C(N)=O` (some centres undefined): -7.66%.

For the molecule `CCC(C)N1C(=S)SC(C)(C)C1N(O)C(=O)NC1CCCCC1` (centres undefined), the inhibition was -0.12%.

In the case of `O=c1cc(CN2CCN(S(=O)(=O)/C=C/c3ccccc3)CC2)c2ccc(O)cc2o1`, the inhibition was 57.9% (active). Consider `Cc1nn(Cc2ccc(Cl)cc2)c(Cl)c1/C=N/NC(=O)c1cccnc1`, for which the inhibition was 27.5%. For the molecule `O=C(Nc1ccc(Cl)cc1)N1CCc2[nH]c3ccccc3c2C1`, the inhibition was 104% (active).

For the molecule `O=C(O)CC12CC3CC(C1)CC(n1ncc(NCc4ccc(F)cc4)c(Cl)c1=O)(C3)C2`, the inhibition was 16.2%. On to `Oc1ccc(N2CCN(C(=S)NCc3ccccc3)CC2)cc1`, for which the inhibition is 61.1% (active). As to `Cc1ccc(NC(=S)NC(=O)/C=C/c2ccc(Cl)cc2)cc1`, the inhibition was 3.6%. For `O=C(Cn1cnc2cc([N+](=O)[O-])ccc2c1=O)NC(=O)NCc1ccccc1`, the inhibition was 53.5% (active). For `COc1cc2c(cc1O)[C@H](Cc1ccc(Oc3cc(C[C@@H]4NCCc5cc(OC)c(O)cc54)ccc3O)cc1)NCC2`, the inhibition was 64.4% (active). Consider `O=C(O)CC1(CC(=O)Nc2cccc(C(F)(F)F)c2)CCCC1`, for which the inhibition was -33.1%. With `O=C1NC[C@@H](Cc2ccc(O)cc2)N(CCc2cccc(F)c2)C1=O`, the inhibition is 6.16%. `Cc1ccc(Cn2c(NC(=O)c3ccco3)nc3ccccc32)cc1`: the inhibition is 1.28%. Turning to `Cc1cnc(NC(=O)Cn2cnc3c2c(=O)n(C)c(=O)n3C)s1`, the inhibition was 3.66%. `C/C(=N/NC(=O)c1ccn(C)n1)c1ccncc1`: the inhibition was -1.7%.

Regarding `Cc1ccc(CN(C)CC(=O)Nc2cccc([N+](=O)[O-])c2)o1`, the inhibition was -9.25%. On to `CN(C(=O)CCn1c(=S)oc2ccccc21)C1CCCCC1`, for which the inhibition is -15.3%. For `Cc1ccc(C2C3=C(Nc4[nH]n(-c5ccccc5)c(=O)c42)c2ccccc2C3=O)cc1` (centres undefined), the inhibition is 69% (active). On to `Clc1ccccc1CSc1nnc(-c2ccco2)c(-c2ccco2)n1`, for which the inhibition is 109% (active). `CN(C)CCCNC(=O)c1ccc2[nH]c3ccccc3c2c1`: the inhibition is 3.04%.
